Laboratory results published in PubChem BioAssay (NCI).
Compounds without any hit were thinned out: in the full panel of roughly 83,000, 20% have a hit.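 Treatment: one concentration, 48 hours, 96-well format. Scoring: percent growth, with anything below 10 considered active.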 The source made the active and inactive calls.

Tests used:
Experiment in all cases: NCI-60 one-dose screen, 48 h (100 = growth as untreated, 0 = no growth, -100 = all killed)
Settings in all cases: 10 µM unless noted
NCI-H23 lung = system: NCI-H23 lung
NCI-H226 lung = system: NCI-H226 lung
NCI-H322M lung = system: NCI-H322M lung
NCI-H460 lung = system: NCI-H460 lung
NCI-H522 lung = system: NCI-H522 lung
A549/ATCC NSCLC = system: A549/ATCC NSCLC
786-0 renal = system: 786-0 renal
COLO 205 colon = system: COLO 205 colon
DU-145 prostate = system: DU-145 prostate
K-562 leukemia = system: K-562 leukemia
MALME-3M melanoma = system: MALME-3M melanoma
MDA-MB-231 breast = system: MDA-MB-231 breast
SF-268 CNS = system: SF-268 CNS
SF-295 CNS = system: SF-295 CNS
SF-539 CNS = system: SF-539 CNS
UACC-257 melanoma = system: UACC-257 melanoma
M14 melanoma = system: M14 melanoma
RXF 393 renal = system: RXF 393 renal
HCT-15 colon = system: HCT-15 colon

Measured: growth

O=C1OCCCCCCCCCC#Cc2ccccc21
inactive: NCI-H23 lung 97% | NCI-H226 lung 110% | NCI-H322M lung 126% | NCI-H460 lung 133% | NCI-H522 lung 71.2% | A549/ATCC NSCLC 103% | 786-0 renal 103% | COLO 205 colon 100% | DU-145 prostate 116% | K-562 leukemia 94.2% | MALME-3M melanoma 146% | MDA-MB-231 breast 110% | SF-268 CNS 182% | SF-295 CNS 151% | SF-539 CNS 105% | UACC-257 melanoma 124% | M14 melanoma 109%

Cc1cc2cn3c4cccnc4[nH]c(=O)c3c2cc1C
active: NCI-H460 lung 4.12% | NCI-H522 lung -75% | 786-0 renal -14.5% | HCT-15 colon -37.7%
inactive: NCI-H23 lung 55.7% | NCI-H226 lung 90.3% | NCI-H322M lung 91.8% | MALME-3M melanoma 80.1% | MDA-MB-231 breast 40.5% | RXF 393 renal 70.6% | SF-268 CNS 73.4% | SF-295 CNS 34.4% | SF-539 CNS 76.7% | UACC-257 melanoma 85.8% | M14 melanoma 36.4%

Clc1cc(Cl)c(OCC#CI)cc1Cl
inactive: NCI-H23 lung 97.3% | NCI-H226 lung 43.1% | NCI-H322M lung 127% | NCI-H460 lung 100% | NCI-H522 lung 18% | A549/ATCC NSCLC 101% | 786-0 renal 98.9% | DU-145 prostate 86.8% | K-562 leukemia 69.5% | MDA-MB-231 breast 83.2% | SF-268 CNS 98.6% | SF-295 CNS 101% | SF-539 CNS 33.2% | M14 melanoma 37.7% | HCT-15 colon 42.1%
active: COLO 205 colon 5.9% | MALME-3M melanoma 0.95% | RXF 393 renal -11.9% | UACC-257 melanoma -3.08%

COc1cc(C2NC(c3ccc(Cl)cc3)C(C)/C(=N/NC(N)=S)C2C)cc(OC)c1OC (configuration not stated)
inactive: NCI-H23 lung 92.6% | NCI-H226 lung 85.9% | NCI-H322M lung 97.7% | NCI-H460 lung 100% | NCI-H522 lung 65.6% | A549/ATCC NSCLC 94.9% | 786-0 renal 91.1% | DU-145 prostate 117% | MALME-3M melanoma 73% | MDA-MB-231 breast 101% | RXF 393 renal 85.9% | SF-268 CNS 101% | SF-295 CNS 117% | SF-539 CNS 88.8% | UACC-257 melanoma 103% | M14 melanoma 92.7% | HCT-15 colon 81.9%

OC(CCC(O)(c1ccccc1)c1ccccc1)(c1ccccc1)c1ccccc1
active: K-562 leukemia 5.52%
inactive: NCI-H23 lung 80% | NCI-H226 lung 86.6% | NCI-H322M lung 102% | NCI-H460 lung 19.9% | NCI-H522 lung 89.8% | 786-0 renal 105% | COLO 205 colon 103% | MALME-3M melanoma 100% | MDA-MB-231 breast 81.5% | RXF 393 renal 80% | SF-295 CNS 65.1% | SF-539 CNS 115% | UACC-257 melanoma 82.8% | M14 melanoma 96.1% | HCT-15 colon 100%

COc1ccc(C2CC(c3cccc(Nc4ccnc5cc(Cl)ccc45)c3)=NN2C=O)cc1 (configuration not stated)
active: NCI-H522 lung -35.5% | COLO 205 colon -44.3% | DU-145 prostate 2.95% | RXF 393 renal -5.62% | SF-295 CNS 2.43% | SF-539 CNS -1.14%
inactive: NCI-H23 lung 10.7% | NCI-H226 lung 46.3% | NCI-H322M lung 62.5% | NCI-H460 lung 11.2% | A549/ATCC NSCLC 25.5% | 786-0 renal 34.7% | K-562 leukemia 14.4% | MALME-3M melanoma 55.8% | MDA-MB-231 breast 24.3% | SF-268 CNS 44.5% | UACC-257 melanoma 63.3% | M14 melanoma 25.2% | HCT-15 colon 27.8%

C[C@]12CC[C@@H]3c4ccc(O)cc4CC[C@H]3[C@@H]1CC[C@@H]2NS(=O)(=O)c1cccc(Br)c1
inactive: NCI-H23 lung 68.1% | NCI-H226 lung 60.5% | NCI-H322M lung 70.6% | NCI-H460 lung 61.7% | NCI-H522 lung 40.4% | A549/ATCC NSCLC 43.2% | 786-0 renal 70.3% | COLO 205 colon 64.7% | DU-145 prostate 75% | K-562 leukemia 30.1% | MALME-3M melanoma 63.2% | MDA-MB-231 breast 71.1% | RXF 393 renal 42.6% | SF-268 CNS 59.7% | SF-539 CNS 85.6% | UACC-257 melanoma 80.3% | M14 melanoma 68.9% | HCT-15 colon 50.9%

COC(=O)c1ccc2c(c1)nc(-c1ccc(O)c(OC)c1)n2-c1cc(C(C)(C)C)[nH]n1
inactive: NCI-H23 lung 93.3% | NCI-H226 lung 106% | NCI-H322M lung 103% | NCI-H460 lung 96.3% | NCI-H522 lung 78.7% | A549/ATCC NSCLC 87.9% | 786-0 renal 97.7% | COLO 205 colon 120% | DU-145 prostate 118% | K-562 leukemia 90.6% | MALME-3M melanoma 114% | MDA-MB-231 breast 97.7% | RXF 393 renal 131% | SF-268 CNS 104% | SF-539 CNS 105% | UACC-257 melanoma 101% | M14 melanoma 95.7% | HCT-15 colon 115%

CN(C)c1ccc2c(c1)/C(=N/O)c1ccccc1-2
inactive: NCI-H23 lung 89% | NCI-H226 lung 91.8% | NCI-H322M lung 113% | NCI-H460 lung 97.2% | NCI-H522 lung 89% | A549/ATCC NSCLC 84.2% | 786-0 renal 104% | COLO 205 colon 103% | DU-145 prostate 105% | K-562 leukemia 29.7% | MALME-3M melanoma 87.9% | MDA-MB-231 breast 89.8% | RXF 393 renal 81% | SF-268 CNS 78.3% | SF-539 CNS 60% | UACC-257 melanoma 81.6% | M14 melanoma 69.7% | HCT-15 colon 78.7%
